Compound activity: PubChem, National Center for Advancing Translational Sciences (NCATS)
The list is not random: actives were taken first. Their share in the collection is about 19%.
CHX counter: counter-screen hit for Shiga toxin inhibitors, cycloheximide; cell reporter, cycloheximide protein synthesis inhibition counterscreen; max response, %; 12% of 300,000 active; in the data active means max response mostly above about 13%, no sharp cut-off; inactive means mostly below about 14%; further: read at 38.3 µM for the half of the compounds with a filed dose; 0% is about no effect
Lassa entry inh: inhibitors of Lassa virus binding or cell entry; Lassa virus pseudotype entry inhibition, cell reporter; Potency, µM (top dose mostly 37.9 µM), for inactives: at the highest dose activity change, negative = inhibition, most hits filed as inhibitors; 1.2% of 300,000 active; calls by dose curve; tested in HEK293 cells; further: potency means the concentration at half of the fitted maximal effect; on the % scale 0 is the no-effect control and ±100 the full control effect; nearly all actives have a fitted effect of over 50% in size
Pf growth 48h: P. falciparum growth inhibition at 48 hours (one generation). 5.9% of 310,000 active. P. falciparum luciferase growth in erythrocytes, 48 h. Potency, µM (highest dose often 28.7 µM), for inactives: top-dose activity change, negative = inhibition, hits mostly inhibitors; further: potency means the concentration at half of the fitted maximal effect; on the % scale 0 is the no-effect control and ±100 the full control effect
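Erythrocytes infected with P. falciparum carrying an integrated firefly luciferase reporter (2% hematocrit, 0.1% parasitemia final) were exposed to compounds in RPMI 1640 with 0.5% Albumax at 37 C, 5% CO2. Growth inhibition was scored as reduced luminescence.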
Marburg entry inh: Marburg virus entry inhibition | 1.8% of 300,000 active | Potency, µM (top dose mostly 37.8 µM), for the others: top-dose activity change, negative = inhibition, most hits filed as inhibitors | Marburg virus pseudotyped entry inhibition, cell reporter; calls by dose curve; tested in HEK293 cells; further: potency means the concentration at half of the fitted maximal effect; on the % scale 0 is the no-effect control and ±100 the full control effect
Shiga toxin inh: blocks Shiga toxin action in Vero cells. 9.2% of 290,000 active. Vero cells, Shiga toxin protein synthesis inhibition reporter. inhibition, % at 38.7 µM; in the data active means inhibition mostly above about 28%, no sharp cut-off; inactive means mostly below about 43%; further: 0% is about no effect
Pf growth 96h: P. falciparum growth inhibition at 96 hours; Potency, µM (doses to about 28.7 µM), inactives show top-dose activity change, negative = inhibition, hits mostly inhibitors; 6.9% of 320,000 active; P. falciparum luciferase reporter growth, 96 h; further: potency means the concentration at half of the fitted maximal effect; on the % scale 0 is the no-effect control and ±100 the full control effect
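Two-generation exposure (96 h) targets delayed-death phenotype. Reporter parasites carrying integrated firefly luciferase, in red cells at 2% hematocrit and 0.05% parasitemia final, kept at 37 C, 5% CO2; luminescence loss indicates inhibition.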
Numbers without * were called inactive; u = inconclusive; x = no result given; [ ] = another dose, or the depositor's remark. Unless noted, the call rests on the fitted dose curve; in most records, active means well fitted inhibition curve with a large enough effect; inconclusive means small, poorly fitted or top-dose-only effect, or another doubt; inactive means no such curve, though single readings can be large or run the other way.

SMILES | CHX counter | Lassa entry inh | Pf growth 48h | Marburg entry inh | Shiga toxin inh | Pf growth 96h
O=C(Nc1ccc(N2CCN(C(=O)c3ccccc3)CC2)c(Cl)c1)c1ccc(Br)o1 | -2 | 21µM* | 10µM* | u | 14 | 60%
CCNc1nc(SCCOc2ccc(Cl)cc2Cl)nc(N(C)C)n1 | 10 | x | u | x | 50 | u
Cc1ccc2c(C)c(C(=O)N3CCN(c4cnccn4)CC3)oc2c1C | 10 | -16% | u | 11% | 66 | u
Cn1c(SCc2ccccn2)nnc1-c1cnccn1 | 38* | 13% | 39% | u | 57* | -1%
Cn1ccc(C(=O)N/N=C/c2c[nH]c3ccccc23)n1 | 45* | 12% | 41% | 5%[46.1 µM] | 59* | u
O=C(CSc1ccc(Cl)cc1)NNC(=O)c1ccco1 | 10 | x | 15% | x | -8 | 15µM*
N/C(=N\OC(=O)c1cccc2ccccc12)c1cccnc1 | 42* | -15% | u | u | 94* | -7%
Cc1cc(Nc2cc(Cl)cc(Cl)c2)nc(N)n1 | 7 | x | 1.9µM* | x | 20 | 2.3µM*
Cc1ccc(C)c(NC(=S)c2nc3ccccc3s2)c1 | 26* | 5% | 35% | 3% | 42* | 8%
Nc1ccc2nc(SCc3ccc([N+](=O)[O-])cc3)sc2c1 | 28* | -15% | 88% | 21% | 45 | 52%
CCN1C(=O)C2C(c3ccccc3F)NC(Cc3ccc(O)cc3)(C(=O)OC)C2C1=O (stereo not drawn) | -1 | -10% | 39% | 3% | -7 | u
Cc1ccc(NC(=O)CN2CCc3cc4c(cc3C2)OCCCO4)cc1C | -5 | u | 15% | -17%[46.1 µM] | -4 | -26%
O=C(Nc1ccccc1)Nc1ccc(NC(=O)c2ccccc2O)cc1 | 12 | x | 0% | x | 23 | -1%
CC(=O)N1c2ccccc2CC1C(=O)N1CCN(c2ccccc2)CC1 (stereo not drawn) | x | 1%[46.1 µM] | x | x | x | x
O=C(NC(=S)N1CCCc2ccccc21)c1ccc([N+](=O)[O-])cc1 | 47* | 5% | u | u | 58* | 7.4µM*
CCOC(=O)c1[nH]c(C)c(C(=O)N2CCN(c3ccccc3)CC2)c1C | -1 | 9% | u | -18% | -12 | 8%
CC(C)n1cnc2c(NCc3ccccc3)cc(Cc3ccc(F)cc3)cc21 | x | x | 10µM* | x | x | 6.6µM*
CC(C)O | x | x | -14% | x | x | 2%
Clc1cc(Cl)cc(Nc2ncnc(-n3cccc3)n2)c1 | -1 | 1%[46.1 µM] | u | -8%[46.1 µM] | -16 | u
O=C(CSc1nc2ccccc2o1)Nc1nc2ccccc2s1 | 43* | u | 42% | -2% | 49* | x
COc1cccc(C(=O)Nc2sc3c(c2C#N)CCN(C(C)=O)C3)c1 | 25* | x | 44% | x | 47 | 12%
COc1ccc(NC(=O)CCn2cccn2)cc1OC | x | 6%[46.1 µM] | x | x | x | x
CCOC(=O)C1(Cc2ccc(OC)cc2)CCN(C(=O)CCN2CCCC2=O)CC1 | 17* | x | u | x | 19 | 22%
S=c1[nH]c(-c2ccccc2)cn1/N=C/c1ccc(Br)cc1 | 20* | -13% | u | 1%[46.1 µM] | 36 | u
CC(C)(C)SCCNC(=O)c1ccccc1 | 37* | u | x | -4% | 37 | 49%
Fc1ccc2c(c1)C(c1ccncc1)=NNC(c1ccc(Cl)cc1)=N2 | 3 | -1% | u | -10% | 18 | u
COc1ccc2nc(C)cc(N3CCN(c4ccccc4)CC3)c2c1 | -6 | -12% | 13µM* | u | 3 | 9.3µM*
CCOc1ccc(S(=O)(=O)NCCC(=O)NC(C)CCc2ccccc2)cc1 (stereo not drawn) | x | -18% | u | 4% | x | u
CCn1c(SCC(=O)N2CCCc3ccccc32)nc2c1c(=O)n(C)c(=O)n2C | 2 | 2% | -6% | -29% | -10 | u
